Experimental data from PubChem BioAssay AID1159580 (chemical genetic matrix, 2015).
The whole screen tested about 5,500 compounds, of which about 2,000 (36%) were called active. Another 18% or so got no clear call; they are omitted. No stated cut-off is given here; in the data, active means normalized growth mostly below about 0.91 (no sharp cut-off); inconclusive means no clear call, values can overlap the other calls; inactive means mostly above about 0.92. Some of the results follow.

Assay: chemical genetic growth profiling, strain panel (AID 1159580);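 further: tested at 20 µM; growth read once vehicle control cultures reached saturation at 30 °C; 1 = growth at the plate median or of vehicle wells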
Conditions: growth OD
[1] = S. cerevisiae deletion strains, locus YAL013W, strain DEP1, stronger effect = lower value
[2] = S. cerevisiae deletion strains, locus YBR229C, strain ROT2, stronger effect = lower value
[3] = S. cerevisiae deletion strains, locus YDL101C, strain DUN1, stronger effect = lower value
[4] = S. cerevisiae deletion strains, locus YDR150W, strain NUM1, stronger effect = lower value
[5] = S. cerevisiae deletion strains, locus YEL061C, strain CIN8, stronger effect = lower value
[6] = S. cerevisiae deletion strains, locus YGR078C, strain PAC10, stronger effect = lower value
[7] = S. cerevisiae deletion strains, locus YGR229C, strain SMI1, stronger effect = lower value
[8] = S. cerevisiae deletion strains, locus YHR030C, strain SLT2, stronger effect = lower value
[9] = S. cerevisiae deletion strains, locus YHR087W, strain rtc3, stronger effect = lower value
[10] = S. cerevisiae deletion strains, locus YJR043C, strain POL32, stronger effect = lower value
[11] = S. cerevisiae deletion strains, locus YJR075W, strain HOC1, stronger effect = lower value
[12] = S. cerevisiae deletion strains, locus YLR039C, strain RIC1, stronger effect = lower value
[13] = S. cerevisiae deletion strains, locus YLR058C, strain SHM2 (second series), stronger effect = lower value
[14] = S. cerevisiae deletion strains, locus YLR085C, strain ARP6, stronger effect = lower value
[15] = S. cerevisiae deletion strains, locus YLR262C, strain YPT6, stronger effect = lower value
[16] = S. cerevisiae deletion strains, locus YML094W, strain GIM5, stronger effect = lower value
[17] = S. cerevisiae deletion strains, locus YMR219W, strain ESC1, stronger effect = lower value
[18] = S. cerevisiae deletion strains, locus YMR263W, strain SAP30, stronger effect = lower value
[19] = S. cerevisiae deletion strains, locus YNL153C, strain GIM3, stronger effect = lower value
[20] = S. cerevisiae deletion strains, locus YNL298W, strain CLA4 (second series), stronger effect = lower value
[21] = S. cerevisiae deletion strains, locus YNL322C, strain KRE1, stronger effect = lower value
[22] = S. cerevisiae deletion strains, locus YNR030W, strain Alg12, stronger effect = lower value
[23] = S. cerevisiae deletion strains, locus YPL055C, strain LGE1, stronger effect = lower value
[24] = S. cerevisiae deletion strains, locus YPL241C, strain CIN2, stronger effect = lower value
[25] = S. cerevisiae deletion strains, locus YPR135W, strain CTF4, stronger effect = lower value
[26] = S. cerevisiae deletion strains, locus YMR307W, strain GAS1, stronger effect = lower value

Measured: normalized growth

O=c1cc(C(F)(F)F)[nH]c2c(Cl)cccc12
inactive: [4] 0.86 | [8] 0.847 | [12] 0.846 | [14] 0.827 | [15] 0.847 | [16] 0.938 | [20] 0.902 | [22] 0.919 | S. cerevisiae deletion strains, locus YOL006C, strain TOP1, stronger effect = lower value 0.913 | [24] 0.935 | [25] 0.874
active: [1] 0.884 | [2] 0.816 | [3] 0.883 | [5] 0.886 | [6] 0.813 | [7] 0.929 | [9] 0.831 | [10] 0.905 | [11] 0.779 | [13] 0.84 | [17] 0.831 | [18] 0.844 | [19] 0.86 | [21] 0.863 | [23] 0.823

O=C(O)/C(=C/c1c(C(=O)O)[nH]c2cc(Cl)cc(Cl)c12)c1ccccc1
inactive: [1] 0.99 | S. cerevisiae deletion strains, locus YAL040C, strain CLN3, stronger effect = lower value 1.07 | S. cerevisiae deletion strains, locus YCL061C, strain MRC1 (second series), stronger effect = lower value 0.977 | [4] 0.979 | S. cerevisiae deletion strains, locus YDR363W, strain ESC2, stronger effect = lower value 1.03 | S. cerevisiae deletion strains, locus YER002W, strain NOP16, stronger effect = lower value 0.993 | [7] 0.999 | [11] 0.988 | [18] 0.979 | [26] 1.01 | S. cerevisiae deletion strains, locus YNL175C, strain NOP13, stronger effect = lower value 0.996 | S. cerevisiae deletion strains, locus YNL197C, strain WHI3, stronger effect = lower value 0.98 | S. cerevisiae deletion strains, locus YNL224C, strain SQS1, stronger effect = lower value 0.977 | [21] 0.975 | S. cerevisiae deletion strains, locus YOR083W, strain WHI5 (second series), stronger effect = lower value 0.99 | [23] 0.985

O=c1cc(C(F)(F)F)[nH]c2cc(Cl)cc(Cl)c12
active: [1] 0.59 | [2] 0.47 | S. cerevisiae deletion strains, locus YCL061C, strain MRC1, stronger effect = lower value 0.649 | [3] 0.513 | [4] 0.627 | [5] 0.745 | [6] 0.475 | [8] 0.564 | [9] 0.544 | [10] 0.697 | [11] 0.514 | [12] 0.356 | [13] 0.694 | [14] 0.487 | [15] 0.428 | [16] 0.854 | [17] 0.612 | [18] 0.456 | [26] 0.561 | S. cerevisiae deletion strains, locus YNL128W, strain TEP1, stronger effect = lower value 0.881 | [19] 0.534 | [20] 0.742 | [21] 0.798 | [22] 0.664 | [23] 0.523 | [24] 0.748 | S. cerevisiae strains, strain wild type, stronger effect = lower value 0.836
inactive: S. cerevisiae deletion strains, locus YJL187C, strain SWE1, stronger effect = lower value 1.01 | [25] 0.714
